Screening results (PubChem BioAssay)
D3 ag = D3 dopamine receptor (human) agonism; actives 0.58% (n = 410,000); AID 652048; max activation, %; P35462; D3R DiscoveRx beta-arrestin cells, luminescence, 90 min; in the data active means max activation above about 30%; further: 0% is about no effect
Target sequence (P35462 whole entry, looked up): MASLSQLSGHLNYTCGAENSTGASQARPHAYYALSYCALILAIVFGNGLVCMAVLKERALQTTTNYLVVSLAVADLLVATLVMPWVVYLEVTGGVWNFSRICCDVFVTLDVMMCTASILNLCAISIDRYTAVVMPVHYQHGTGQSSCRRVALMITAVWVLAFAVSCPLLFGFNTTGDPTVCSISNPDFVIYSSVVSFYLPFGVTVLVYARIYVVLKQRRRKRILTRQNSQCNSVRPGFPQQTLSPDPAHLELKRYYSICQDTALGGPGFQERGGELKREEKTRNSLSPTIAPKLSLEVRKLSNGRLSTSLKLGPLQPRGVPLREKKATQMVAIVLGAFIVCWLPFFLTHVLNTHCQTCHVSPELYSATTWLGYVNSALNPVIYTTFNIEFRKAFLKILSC
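Cells at 1500/well, incubated overnight, then treated with pinned compounds (dopamine as control) for 90 min at 37 degrees C. DiscoveRx reagent added for 30 - 60 minutes at room temperature; luminescence read.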
ClpP mod = qHTS Assay for Activators of ClpP; purified B. subtilis ClpP, FRET peptide cleavage, 20 min; Potency, µM (doses to about 57.5 µM), without a hit: at the top dose activity change, negative = active; actives 1.9% (n = 340,000); active means well fitted falling curve with a large enough effect; inconclusive means small, poorly fitted or top-dose-only effect; inactive means no such curve, though single readings can be large or run the other way; further: potency means the concentration at half of the fitted maximal effect; the source files actives as falling curves though it sought activators and does not explain the sign; nearly all actives have a fitted effect of over 65% in size
Target sequence (P80244 whole entry, looked up): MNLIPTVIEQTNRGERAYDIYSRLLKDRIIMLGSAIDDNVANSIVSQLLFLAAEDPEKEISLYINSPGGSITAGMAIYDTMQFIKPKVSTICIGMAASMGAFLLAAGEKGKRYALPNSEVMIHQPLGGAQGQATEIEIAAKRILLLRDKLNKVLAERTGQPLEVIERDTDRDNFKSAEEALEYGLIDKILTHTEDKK
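Purified B. subtilis ClpP, 10 microg/mL final in Tris/HCl pH8 with KCl, BSA, glycerol and Tween-20, cleaved an Abz/nitrotyrosine-quenched decapeptide. Fluorescence (ex 320, em 430) was read at 0 and 20 min at room temperature. Delta was normalized to 5.8 microM ADEP and DMSO/no-enzyme controls.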
TDP1 cell noCPT = qHTS for Inhibitors of human tyrosyl-DNA phosphodiesterase 1 (TDP1): qHTS in cells in absence of CPT; AID 686978, 2013; DT40 Tdp1-/- hTDP1 cells, no CPT, ATP luminescence, 48 h; Potency, µM (titrated, usually from 46.2 µM), inactives show top-dose activity change, negative = growth inhibition, actives largely listed as inhibitors; actives 15% (n = 420,000); further: potency means the concentration at half of the fitted maximal effect; on the % scale 0 is the no-effect control and ±100 the full control effect; nearly all actives have a fitted effect of over 55% in size
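Stably hTDP1-transfected Tdp1-null chicken DT40 cells were treated with library compounds minus camptothecin and grown for at least 48 hr at 37 °C, after which cellular ATP was quantified by luminescence.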
IL1B secr inh = blocks inflammasome-driven IL-1 beta release. actives 4.7% (n = 360,000). AID 743279. activity change, % at 57.5 µM. THP-1 LPS/ATP IL-1B secretion, AlphaLISA, 16 h; stronger effect = lower value; in the data active means activity change below about -50%; inconclusive means mostly about -30% to -49%; further: on the % scale 0 is the no-effect control and ±100 the full control effect
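Secreted IL-1B measured by AlphaLISA bead assay after 16 h compound exposure of THP-1 cells; compounds (final up to 57.5 uM) added 1 h before LPS (250 ng/mL) and ATP (1.25 mM) stimulation; lower signal means less secretion.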
DT40 TDP1 CPT = DT40-hTDP1 cell growth loss with CPT | chicken DT40 Tdp1-/-;hTDP1 cells + 20 nM CPT, ATP luminescence, 48 h | actives 12% (n = 420,000) | Potency, µM (doses to about 46.2 µM), without a hit: at the highest dose activity change, negative = growth inhibition, hits mostly inhibitors; further: potency means the concentration at half of the fitted maximal effect; on the % scale 0 is the no-effect control and ±100 the full control effect; nearly all actives have a fitted effect of over 55% in size
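Cell growth measured by CellTiter-Glo luminescence after a minimum 48 h, 37 C compound exposure with 20 nM CPT in Tdp1-knockout DT40 cells stably expressing hTDP1, seeded 400/well; qHTS titration format.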
D3 antag = D3 dopamine receptor (human) antagonism; P35462; D3R cells, DiscoveRx beta-arrestin luminescence, antagonist mode; stronger effect = lower value; max response, negative = inhibition, %; actives 2.5% (n = 360,000); in the data active means max response below about -50%; inconclusive means no clear call, values can overlap the other calls; further: on the % scale 0 is the no-effect control and ±100 the full control effect
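Cells expressing the human receptor were seeded at 1500 cells/well, incubated overnight at 37 degrees C in 5% CO2, then exposed to library compounds with dopamine controls for 90 minutes at 37 degrees C before luminescent detection.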
Active calls of the source: *. A selection: hits, their analogues and other compounds. The true share with any hit is near 21%. Unless noted, the call rests on the fitted dose curve; in most records, active means well fitted inhibition curve with a large enough effect; inconclusive means small, poorly fitted or top-dose-only effect; inactive means flat fitted curve, though single readings scatter.

COc1ccccc1-c1cc(-c2ccc(O)cc2)nc(N)c1C#N was read as D3 ag 0.3, ClpP mod 3.6%, TDP1 cell noCPT inconclusive, IL1B secr inh -7.1, DT40 TDP1 CPT inconclusive and D3 antag -4.3.
Screening COc1ccc(-c2nc3ccccc3o2)cc1NC(=O)COc1ccc(C)cc1 returned ClpP mod 4.6%, TDP1 cell noCPT -18.4% and DT40 TDP1 CPT inconclusive.
`O=C(COc1ccccc1)N(Cc1cccnc1)c1nc2c(F)cccc2s1` gave D3 ag 6.6, ClpP mod -1.0%, TDP1 cell noCPT -16.7% and DT40 TDP1 CPT -7.6%.
`Cc1cc(=O)[nH]c(NN=Cc2c(Cl)cccc2Cl)n1` gave D3 ag 5.4, ClpP mod -1.0%, TDP1 cell noCPT -25.0%, IL1B secr inh -29.1, DT40 TDP1 CPT 15.3% and D3 antag -17.3.
`CCC(=Nc1ccccc1OC)C1=C(O)CC(c2ccccc2)CC1=O` (configuration not stated) gave D3 ag 3.3, TDP1 cell noCPT 5.8µM*, IL1B secr inh 7.8, DT40 TDP1 CPT 6.51µM* and D3 antag -4.7.
Screening CCOC(=O)N1CCN(S(=O)(=O)c2ccc(C(=O)N(CCCN(C)C)c3nc4c(F)cc(F)cc4s3)cc2)CC1 returned D3 ag -5.5, ClpP mod 0.3%, TDP1 cell noCPT -14.0%, IL1B secr inh -6.4, DT40 TDP1 CPT 15.3% and D3 antag 12.8.
Screening O=C(NCc1ccc(Cl)cc1)c1ccc2c(c1)NC(=O)C(CS(=O)(=O)Cc1ccc(F)cc1Cl)N2 (configuration not stated) returned D3 ag -7.2, ClpP mod 4.2%, TDP1 cell noCPT inconclusive and DT40 TDP1 CPT inconclusive.
`CCOC(=O)c1ccc(NC(=O)CC2C(=O)N(c3cccc(OC)c3)C(=O)N2Cc2cccnc2)cc1` (configuration not stated) gave D3 ag 4.3, ClpP mod 0.5%, TDP1 cell noCPT 20.6µM* and DT40 TDP1 CPT 13µM*.
`CCc1c(C2(O)CCCCC2)[nH]c2cnccc12` gave D3 ag -7.3, ClpP mod 3.8%, TDP1 cell noCPT 18.4µM*, IL1B secr inh 36.4, DT40 TDP1 CPT inconclusive and D3 antag -52.5*.
`CN1CCS/C1=C/C=C1/SC(=S)N(Cc2ccccc2)C1=O` gave D3 ag -4.9, ClpP mod -1.5%, TDP1 cell noCPT inconclusive, IL1B secr inh -2.2, DT40 TDP1 CPT inconclusive and D3 antag inconclusive.
O=C(c1ccc2n[nH]nc2c1)N1CCN(c2ccc(C(F)(F)F)cn2)CC1 was read as D3 ag 2.0, ClpP mod -25.4%, TDP1 cell noCPT inconclusive, IL1B secr inh 33.9, DT40 TDP1 CPT 16.4µM* and D3 antag 8.8.
COc1ccc(C2C(C(=O)c3ccccc3)N3c4ccccc4C=CC3C2[N+](=O)[O-])cc1 (configuration not stated) was read as D3 ag 6.1, TDP1 cell noCPT 10.3µM*, IL1B secr inh -20.7, DT40 TDP1 CPT 7.31µM* and D3 antag -5.4.
CN1CCC(N(C)C(=O)c2cc(-c3ccc(F)cc3)nc3ccccc23)CC1 was read as D3 ag -1.2, ClpP mod -1.3%, TDP1 cell noCPT inconclusive, IL1B secr inh -67.8*, DT40 TDP1 CPT inconclusive and D3 antag 23.2.
Screening O=C1C2ON(c3ccc(Br)cc3)C(c3cccnc3)C2C(=O)N1C1CCCCC1 (configuration not stated) returned D3 ag -19.8, ClpP mod inconclusive, TDP1 cell noCPT 18.4µM*, IL1B secr inh 0.0, DT40 TDP1 CPT inconclusive and D3 antag 16.6.
`C[C@@H]1COC(=O)[C@H](NC(=O)OCC2c3ccccc3-c3ccccc32)C/C=C\C[C@@H](CC(=O)N[C@H](CO)Cc2ccccc2)C(=O)N1` gave D3 ag -2.2, ClpP mod 0.2%, TDP1 cell noCPT 20.6µM*, IL1B secr inh -0.6, DT40 TDP1 CPT 18.4µM* and D3 antag 10.9.
Screening CCOc1ccccc1NC1=CC(=O)CC(c2ccccc2)C1 (configuration not stated) returned D3 ag -3.1, ClpP mod -11.0%, TDP1 cell noCPT 13µM*, IL1B secr inh 19.0, DT40 TDP1 CPT inconclusive and D3 antag 2.8.
Screening O=C(CSc1nnc(-c2ccccc2)o1)c1ccc2c(c1)OCCO2 returned D3 ag -12.1, ClpP mod -4.5%, TDP1 cell noCPT inconclusive, IL1B secr inh 20.0, DT40 TDP1 CPT 16.4µM* and D3 antag -4.0.
For Cn1c(/N=C/c2c(O)ccc3ccccc23)nc2ccccc21 the results were D3 ag -9.1, ClpP mod -11.8%, TDP1 cell noCPT 5.8µM*, IL1B secr inh 31.1, DT40 TDP1 CPT 3.26µM* and D3 antag inconclusive.
Screening Cc1cc(C(=O)N/N=C/c2ccc([N+](=O)[O-])s2)n[nH]1 returned D3 ag 5.4, TDP1 cell noCPT 5.17µM*, IL1B secr inh -5.6, DT40 TDP1 CPT 5.8µM* and D3 antag -21.8.
Screening Cc1[nH]cnc1C(=O)N/N=C/c1ccc([N+](=O)[O-])s1 returned D3 ag 29.6, TDP1 cell noCPT 10.3µM*, IL1B secr inh 16.9, DT40 TDP1 CPT 11.6µM* and D3 antag -15.5.
`COC(=O)c1c(C)oc(C)c1S(=O)(=O)N1CCOCC1` gave D3 ag 1.4, ClpP mod -1.0%, TDP1 cell noCPT -5.1%, IL1B secr inh -7.0, DT40 TDP1 CPT 1.3% and D3 antag 15.9.
`Cc1cc([N+](=O)[O-])ccc1P(=O)(O)c1ccc([N+](=O)[O-])cc1C` gave D3 ag 2.9, ClpP mod 1.3%, TDP1 cell noCPT -4.4%, IL1B secr inh 19.3, DT40 TDP1 CPT -0.8% and D3 antag 4.9.
Screening COC(=O)c1cc(OC)c(OC)cc1NC(=S)Nc1cccc(Cl)c1 returned D3 ag -9.3, ClpP mod -3.7%, TDP1 cell noCPT -13.8%, IL1B secr inh inconclusive, DT40 TDP1 CPT 0.5% and D3 antag -65.8*.
`O=C(Cc1csc(NC(=O)Nc2ccc(Cl)cc2)n1)NC1CCCC1` gave D3 ag -1.2, ClpP mod inconclusive, TDP1 cell noCPT inconclusive, IL1B secr inh -53.3*, DT40 TDP1 CPT inconclusive and D3 antag 13.7.
For COc1cc2c(cc1OC)-c1nnc(-c3ccco3)n1C1(CCCC1)C2 the results were D3 ag 4.0, ClpP mod 31.6µM*, TDP1 cell noCPT 18.4µM*, IL1B secr inh -21.9, DT40 TDP1 CPT inconclusive and D3 antag 39.0.
